Measured values as given in PubChem BioAssay (EPA / NIEHS).
The source made the active and inactive calls. How the source made its calls: active means hit-call score of the fitted dose curve at least 0.9, where 1 is the maximum; inactive means score below 0.9.

Test: ATG_Oct_MLP_CIS: Attagene CIS-FACTORIAL HepG2 Assay for human Octamer-Binding Transcription Factor (Oct) (AID 2282993)
Settings: HepG2 Attagene cis-factorial Oct reporter, mRNA; actives raise or lower the signal
Experimental: ATG_CIS is a cell-based, multiplexed-readout assay that uses HepG2, a human liver cell line, with measurements taken at 24 hours after chemical dosing in a 24-well plate.ATG_Oct_MLP_CIS is one of 52 assay component(s) measured or calculated from the ATG_CIS assay. It is designed to make measurements of mRNA induction, a form of inducible reporter, as detected with fluorescence intensity signals by Reverse transcription polymerase chain reaction (RT-PCR) and Capillary electrophoresis technology.Data from the assay component ATG_Oct_MLP_CIS was analyzed into 1 assay endpoint. This assay endpoint, ATG_Oct_MLP_CIS, was analyzed with bidirectional fitting relative to DMSO as the negative control and baseline of activity. Using a type of inducible reporter, measures of mRNA for gain or loss-of-signal activity can be used to understand the reporter gene at the transcription factor-level as they relate to the gene POU2F1. Furthermore, this assay endpoint can be referred to as a primary readout, because this assay has produced multiple assay endpoints where this one serves a reporter gene function. To generalize the intended target to other relatable targets, this assay endpoint is annotated to the dna binding intended target family, where the subfamily is POU domain protein.
Human liver HepG2 cells are transiently transfected with multiple reporter transcription units (MRTUs) in 6-well plates using FuGene 6 reagent (Roche; 3 ml FuGene/1 mg DNA). The MRTU constructs are regulated by a cis-regulating element (promoter). […] A major difference between the CIS and TRANS system is that in CIS activities of endogenous TFs are measured, whereas the TRANS assay evaluates changes in activities of exogenous, chimeric NR-Gal4 proteins. […] At the end of 24 hour incubation, total RNA was isolated using TriZol reagent (Invitrogen). The isolated RNA is then reverse-transcribed using oligo(dT) primer and Mo-MLV reverse transcriptase (Invitrogen) with DNAse I (Ambion) treatment for 30 min. The one-tenth of the produced cDNA was amplified by PCR using Taq DNA polymerase (Invitrogen) and two reporter sequence-specific primers. The PCR products were fluorescently labeled by primer extension with 6-arboxyfluorescein (6-FAM) 5'-labeled reporter sequence-specific primer (2 min at 95 C, 20 s at 68 C and 10 min at 72 C) and these products were digested with 5U of HpaI (New England Biolabs) for 2h at 37 C. The fragments were purified using Qiaquick PCR columns (Qiagen), analyzed on an ABI 3130xL genetic analyzer (Applied Biosystems) with peak positions identified by using a set of X-rhodamine (ROX)-labeled MapMarker1000 molecular weight standards (BioVentures). The raw capillary electrophoresis data was processed using Attagraph software (Attagene).

SMILES	outcome	AC50
C#C[C@]1(O)CC[C@H]2[C@@H]3CCc4cc(OC)ccc4[C@H]3CC[C@@]21C	inactive	
CCCCCCOC(=O)c1ccccc1O	inactive	
Oc1ccc(Nc2ccccc2)cc1	inactive	
O=C(O)C(F)(F)C(F)(F)C(F)(F)C(F)(F)C(F)(F)C(F)(F)C(F)(F)C(F)(F)C(F)(F)C(F)(F)C(F)(F)C(F)(F)F	inactive	
CCCCCC=O	inactive	
Nc1ccc(S(=O)(=O)Nc2nccs2)cc1	inactive	
CCCCOc1ccc(N)cc1	inactive	
CCCCCCS	inactive	
c1ccc(-c2ccccc2-c2ccccc2)cc1	inactive	
O=S(=O)(O)C(F)(F)C(F)(F)C(F)(F)C(F)(F)C(F)(F)C(F)(F)C(F)(F)F	inactive	
OCC(F)(F)C(F)(F)C(F)(F)C(F)F	inactive	
CC(C)OC(=O)c1ccccc1C(=O)OC(C)C	inactive	
O=C(O)C(F)(F)C(F)(F)C(F)F	inactive	
C=CC(F)(F)C(F)(F)C(F)(F)C(F)(F)C(F)(F)C(F)(F)C(F)(F)C(F)(F)C=C	inactive	
O=C(OCCOCCOCCOC(=O)c1ccccc1)c1ccccc1	inactive	
O=C(O)C=C(C(F)(F)F)C(F)(F)F	inactive	
CCN(CC)c1ccc2c(C)cc(=O)oc2c1	inactive	
C=C(C)C(=O)OCC(F)(F)C(F)(F)C(F)(F)C(F)(F)C(F)(F)C(F)(F)C(F)(F)F	inactive	
c1ccc(B(c2ccccc2)c2ccccc2)cc1		43.3 µM (active)
CC(Cc1ccc(O)c(O)c1)C(C)Cc1ccc(O)c(O)c1 (stereo not given)		20.6 µM (active)

SMILES	outcome	AC50
CCCCCCC(C)OC(=O)CCCCC(=O)OC(C)CCCCCC (stereo not given)	inactive	
CN(C)Cc1ccccc1O		179 µM (active)
FC(F)(F)C(F)(F)C(F)(F)C(F)(F)C(F)(F)C(F)(F)CCS	inactive	
O=C(O)C(F)(F)C(F)(F)C(F)(F)C(F)(F)F	inactive	
O=C(Cl)C(F)(F)C(F)(F)C(F)(F)C(F)(F)C(F)(F)C(F)(F)C(F)(F)C(F)(F)F		47.1 µM (active)
Cc1cccc(N(C)C)c1	inactive	
FC(F)(F)C(F)(F)C(F)(F)CI	inactive	
FC(F)(F)C(F)(F)CNCC(F)(F)C(F)(F)F	inactive	
Nc1ccc([N+](=O)[O-])cc1O	inactive	
CC(C)c1ccccc1N	inactive	
O=S(=O)(OCCOC(F)(F)F)C(F)(F)F	inactive	
C=C(C)C(=O)OCC(F)(F)C(F)(F)C(F)(F)F	inactive	
[Co]	inactive	
CCCCOCCOCCOC(=O)CCCCC(=O)OCCOCCOCCCC	inactive	
CCN(Cc1cccc(S(=O)(=O)O)c1)c1ccc(C(=C2C=CC(=[N+](CC)Cc3cccc(S(=O)(=O)O)c3)C=C2)c2ccc(O)cc2S(=O)(=O)[O-])cc1	inactive	
FC(F)(F)C(F)(F)C(F)(F)C(F)(F)C(F)(F)C(F)(F)C(F)(F)Br	inactive	
Nc1cc(Cl)c(N)c(Cl)c1	inactive	
CCC(=O)OCCc1ccccc1	inactive	
COC(=O)C1CCC(C(=O)OC)CC1 (stereo not given)	inactive	
FC(F)(F)C(F)(F)C(F)(F)C(F)(F)CCI	inactive	
